HGIII-sPLA2 inh: Inhibits HGIII-sPLA2 liposome hydrolysis, primary screen. QFRET BODIPY PC-A2 liposome hydrolysis, fluorescence. inhibition, % at 12.2 µM. 370,000 tested, 0.56% active. AID 743126;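 active = inhibition above mean plus 3 SD of compounds lying within the high and low control bounds, cut at about 19% in these data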;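 note: 0% = median of test compound wells and 100% = no enzyme DMSO wells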
KLK7 zymogen act: activators of human kallikrein-7 zymogen; purified proKLK7, EDANS-DABCYL substrate fluorescence; 100% is mature enzyme control, 0% vehicle; activation, % at 7 µM; P49862; 370,000 tested, 0.9% active;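 active = activation above the mean of all tested compounds plus 3 SD, computed per campaign excluding outliers beyond control limits, cut at about 13% in these data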
Target sequence (P49862 whole entry, looked up): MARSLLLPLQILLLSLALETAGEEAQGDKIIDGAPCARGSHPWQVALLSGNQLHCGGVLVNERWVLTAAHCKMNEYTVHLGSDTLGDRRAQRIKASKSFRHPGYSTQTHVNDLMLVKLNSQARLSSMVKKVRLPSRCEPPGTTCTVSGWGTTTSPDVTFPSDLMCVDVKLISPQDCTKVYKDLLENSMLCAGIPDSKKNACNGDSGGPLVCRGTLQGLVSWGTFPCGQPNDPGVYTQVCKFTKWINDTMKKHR
ADAM17 inh: ADAM17 inhibition, QFRET primary screen; P78536; recombinant ADAM17, EDANS/DABCYL FRET peptide cleavage; inhibition, % at 6.95 µM; 370,000 tested, 0.83% active;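 active = inhibition above the mean of compounds lying between control limits plus 3 SD, set per campaign, cut at about 8.5% in these data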;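 note: 0% = DMSO-only wells as the low control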
PLCg1 inh: PLC-gamma1 (human) inhibition, primary screen | P19174 | purified PLC-gamma1, fluorogenic substrate, fluorescence | inhibition, % at 12.2 µM | 370,000 tested, 0.84% active | AID 720700; in the data active = inhibition above about 9.5%
ADAM10 inh: ADAM10 inhibition, QFRET primary screen. O14672. recombinant ADAM10, EDANS/DABCYL FRET peptide cleavage, 3 h. inhibition, % at 7 µM. 370,000 tested, 0.62% active. AID 720582;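 active = inhibition above a per-campaign cutoff equal to the mean of compounds falling between control-based bounds plus 3 SD, cut at about 20% in these data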;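 note: 0% = DMSO wells while the 100% control is not disclosed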
PLC-beta3 inh: inhibitors of human phospholipase C beta3; inhibition, % at 12.2 µM; Purified PLC-beta3, fluorogenic substrate, fluorescence; 370,000 tested, 0.18% active; AID 720704; Q01970; in the data active = inhibition above about 11%;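 note: 0% = median of compound wells on plate and 100% = full blocker control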
* hit, by the source's call. In the library only some 3.4% were active in any assay of this set; here they are far more common.

How did COc1ccc(C#Cc2ccc3c(c2)[C@H]2[C@H](CCN2S(=O)(=O)c2ccccc2F)[C@H](CO)N3C)cc1 do in these assays?
HGIII-sPLA2 inh: 12.4; KLK7 zymogen act: -2.5; ADAM17 inh: -9.5; PLCg1 inh: -50.3; ADAM10 inh: -20.9; PLC-beta3 inh: -69.2

How did CCOc1ccc(NC(=S)NC23CN4CN(CN(C4)C2)C3)cc1 do in these assays?
HGIII-sPLA2 inh: 7.7; KLK7 zymogen act: 0.0; ADAM17 inh: 0.3; PLCg1 inh: 2.3; ADAM10 inh: -4.7; PLC-beta3 inh: -1.4

What do the screens show for `Oc1ccc(-c2csc(Nc3ccccn3)n2)cc1O`?
HGIII-sPLA2 inh: 12.8; KLK7 zymogen act: -0.1; ADAM17 inh: 1.4; PLCg1 inh: -21.1; ADAM10 inh: 8.3; PLC-beta3 inh: -28.0

How did O=C(c1cccs1)N1CCC(N2CCN(c3ccccc3)CC2)CC1 do in these assays?
HGIII-sPLA2 inh: 4.5; KLK7 zymogen act: 0.2; ADAM17 inh: -3.7; PLCg1 inh: 1.4; ADAM10 inh: -8.8; PLC-beta3 inh: 4.9

How did O=C(OCn1nnc2ccccc2c1=O)c1cccnc1Cl do in these assays?
HGIII-sPLA2 inh: 6.9; KLK7 zymogen act: 0.2; ADAM17 inh: 3.4; PLCg1 inh: 11.9*; ADAM10 inh: 4.0; PLC-beta3 inh: 7.9

Results for CN1CCN(C2CN(Cc3cn(Cc4ccc(C(F)(F)F)cc4)nn3)S(=O)(=O)C2)CC1 (stereo not given) ?
HGIII-sPLA2 inh: 16.2; KLK7 zymogen act: 0.5; ADAM17 inh: 2.8; PLCg1 inh: -1.7; ADAM10 inh: -26.0; PLC-beta3 inh: -0.6

How did CCN(CC)C(=O)[C@H]1CC(CC(=O)NCc2cccc(C(F)(F)F)c2)C(=O)N2CCc3c([nH]c4ccccc34)[C@]12C (stereo not given in full) do in these assays?
HGIII-sPLA2 inh: -0.6; KLK7 zymogen act: -0.5; ADAM17 inh: 0.6; PLCg1 inh: -0.5; ADAM10 inh: -1.1; PLC-beta3 inh: -1.7

What do the screens show for `O=C(NCc1ccccc1)C1(C(=O)C2CC2)CC(c2ccccn2)=NO1` (stereo not given)?
HGIII-sPLA2 inh: 4.8; KLK7 zymogen act: -0.5; ADAM17 inh: 2.1; PLCg1 inh: 6.6; ADAM10 inh: -3.3; PLC-beta3 inh: 1.6

What do the screens show for `CC(C)(C)C(=O)CSc1nnc(SCc2cccc3ccccc23)s1`?
HGIII-sPLA2 inh: -71.8; KLK7 zymogen act: 0.1; ADAM17 inh: 5.0; PLCg1 inh: -0.2; ADAM10 inh: 5.4; PLC-beta3 inh: -2.9

What do the screens show for `COc1cccc(OCC(O)CN2CCN(C(c3ccccc3)c3ccccc3)CC2)c1` (stereo not given)?
HGIII-sPLA2 inh: -9.9; KLK7 zymogen act: 0.4; ADAM17 inh: -1.5; PLCg1 inh: -1.1; ADAM10 inh: 5.8; PLC-beta3 inh: -8.3

How did C#CC1(NC(=S)Nc2cccc(OC)c2)CCCCC1 do in these assays?
HGIII-sPLA2 inh: 9.2; KLK7 zymogen act: -0.9; ADAM17 inh: 8.5; PLCg1 inh: 10.9*; ADAM10 inh: -4.9; PLC-beta3 inh: 8.8

How did COc1ccc2cc(C(=O)NCc3ccco3)c(=O)oc2c1 do in these assays?
HGIII-sPLA2 inh: 6.1; KLK7 zymogen act: -25.3; ADAM17 inh: -110.3; PLCg1 inh: -40.2; ADAM10 inh: -341.3; PLC-beta3 inh: -45.2

Results for CC1Cc2nc(SCC(=O)c3ccccc3)n(Cc3ccccc3)c(=O)c2S1 (stereo not given) ?
HGIII-sPLA2 inh: -43.1; KLK7 zymogen act: -0.6; ADAM17 inh: 3.4; PLCg1 inh: 2.6; ADAM10 inh: 20.5*; PLC-beta3 inh: 7.3

Results for CCOc1ccccc1CN(Cc1ccco1)S(=O)(=O)c1ccc(-n2cnnn2)c(OC)c1 ?
HGIII-sPLA2 inh: -24.6; KLK7 zymogen act: -0.1; ADAM17 inh: 12.0*; PLCg1 inh: 8.0; ADAM10 inh: 18.0; PLC-beta3 inh: 5.7

How did COc1cccc(-c2cc(C(=O)Nc3ccc(N(C)C(C)=O)cc3)c3cc(Br)ccc3n2)c1 do in these assays?
HGIII-sPLA2 inh: 11.6; KLK7 zymogen act: -3.9; ADAM17 inh: 7.7; PLCg1 inh: -2.5; ADAM10 inh: 20.2*; PLC-beta3 inh: -15.4

Results for COc1ccc(-c2nnn3c2Cn2c4ccccc4c(=O)n2[C@@H](C)C3)cc1 ?
HGIII-sPLA2 inh: -4.1; KLK7 zymogen act: 0.5; ADAM17 inh: -64.8; PLCg1 inh: -21.6; ADAM10 inh: -219.6; PLC-beta3 inh: -29.0

Results for O=C(c1cccs1)N1C[C@H](O)[C@@H](n2cc(C3CC3)nn2)C[C@@H]1c1ccccc1 ?
HGIII-sPLA2 inh: -0.2; KLK7 zymogen act: 0.3; ADAM17 inh: 0.5; PLCg1 inh: 11.1*; ADAM10 inh: -0.3; PLC-beta3 inh: 4.4

What do the screens show for `O=C(Nn1cnnc1)c1ccc([N+](=O)[O-])cc1Cl`?
HGIII-sPLA2 inh: 20.8*; KLK7 zymogen act: 0.3; ADAM17 inh: -4.2; PLCg1 inh: 3.1; ADAM10 inh: -5.8; PLC-beta3 inh: -4.4

What do the screens show for `CCCCn1c(SCC(N)=O)nc2ccc(N3CCOCC3)cc2c1=O`?
HGIII-sPLA2 inh: 3.1; KLK7 zymogen act: 16.1*; ADAM17 inh: -81.4; PLCg1 inh: inactive; ADAM10 inh: -295.1; PLC-beta3 inh: inactive

Results for CCc1ccc(NC(=O)CN(CC(=O)Nc2ccc(CC)cc2)CC(C)O)cc1 (stereo not given) ?
HGIII-sPLA2 inh: -25.4; KLK7 zymogen act: 0.5; ADAM17 inh: 6.0; PLCg1 inh: 11.1*; ADAM10 inh: 6.4; PLC-beta3 inh: -1.1

How did CCOC(=O)[C@]12CCCC3=C1N(CCC3)C(=O)[C@@H](CC(=O)N1CCCCC1)C2 do in these assays?
HGIII-sPLA2 inh: 15.9; KLK7 zymogen act: 0.3; ADAM17 inh: -2.3; PLCg1 inh: 2.6; ADAM10 inh: -2.9; PLC-beta3 inh: 2.5

Results for CCCC/C=C1/[C@@H](c2ccc(Cl)cc2)N(Cc2ccc3c(c2)OCO3)C2=N[C@@H](c3ccccc3)CC(=O)N21 ?
HGIII-sPLA2 inh: 0.2; KLK7 zymogen act: -0.1; ADAM17 inh: -1.2; PLCg1 inh: -2.8; ADAM10 inh: 1.5; PLC-beta3 inh: 1.5

What do the screens show for `COc1ccc(Cn2nnnc2CN(Cc2cc3ccc(C)cc3[nH]c2=O)C2CCCC2)cc1`?
HGIII-sPLA2 inh: -0.1; KLK7 zymogen act: 14.9*; ADAM17 inh: -36.1; PLCg1 inh: -215.1; ADAM10 inh: -96.7; PLC-beta3 inh: -326.8

Results for O=C(Nc1ccc(Cl)c(Cl)c1)c1ccccc1 ?
HGIII-sPLA2 inh: -2.2; KLK7 zymogen act: 0.5; ADAM17 inh: 5.8; PLCg1 inh: -2.1; ADAM10 inh: 8.9; PLC-beta3 inh: 2.1

What do the screens show for `Nc1ccc(Cn2ccc3c4c(N)nc(N)nc4ccc32)cc1`?
HGIII-sPLA2 inh: 21.9*; KLK7 zymogen act: 3.9; ADAM17 inh: -32.0; PLCg1 inh: -28.8; ADAM10 inh: -118.9; PLC-beta3 inh: -40.9

How did COc1ccc(/C=C/C(=O)c2cc(F)ccc2OC(=O)c2ccccc2)cc1OC do in these assays?
HGIII-sPLA2 inh: -9.3; KLK7 zymogen act: -5.0; ADAM17 inh: 10.7*; PLCg1 inh: -51.7; ADAM10 inh: 11.5; PLC-beta3 inh: -60.4

Results for CC1=C2NC(N)=[N+](CC3CC3)C(Cc3ccccc3)[C@@H]2n2c(=O)n(-c3ccccc3)c(=O)n2C1 (stereo not given in full) ?
HGIII-sPLA2 inh: 6.2; KLK7 zymogen act: -0.2; ADAM17 inh: -4.7; PLCg1 inh: 2.6; ADAM10 inh: -8.5; PLC-beta3 inh: 4.3

Results for COc1ccccc1C(=O)N1CCN(C(=O)[C@H]2O[C@@H](n3cnc(C(N)=O)n3)[C@H](O)[C@@H]2O)CC1 ?
HGIII-sPLA2 inh: 9.1; KLK7 zymogen act: 0.9; ADAM17 inh: -4.1; PLCg1 inh: 1.0; ADAM10 inh: -11.2; PLC-beta3 inh: 2.6

Screening data (PubChem BioAssay)
